Experimental data from PubChem BioAssay (NCI).
Compounds without any hit were thinned out: in the full panel of roughly 79,000, 15% have a hit. Calls of active or inactive are those of the source. Cut-off read from the data, not from the text of the source: active = growth inhibition above about 70%; inactive = the rest.

Tests used:
[1] = NCI Yeast Anticancer Drug Screen. Data for the rad52 strain (AID 147);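 note: 0% = growth of vehicle-treated control cultures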; conditions: S. cerevisiae rad52 mutant growth inhibition, hits give high values
Method in brief: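 Growth of repair-deficient yeast cells was compared between compound-treated and vehicle-treated cultures to give percent inhibition.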

[2] = NCI Yeast Anticancer Drug Screen. Data for the wt1 strain (AID 149);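 note: 0% = growth of vehicle-treated wt1 cultures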; conditions: S. cerevisiae wt1 strain (SPY 50644) growth inhibition, hits give high values
Method in brief: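 Readout: yeast growth inhibition, normalised to vehicle controls, in the wt1 strain exposed to test compounds.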

[3] = NCI Yeast Anticancer Drug Screen. Data for the rad50EPP+ strain (AID 151);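 note: 0% = growth of vehicle-treated control cultures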; conditions: S. cerevisiae rad50 mutant strain, hits give high values
Method in brief: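 Measured: growth inhibition of rad50EPP+ yeast. Reference: vehicle-treated controls. Screen uses strains with defined genetic alterations in DNA damage repair or cell cycle control.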

[4] = NCI Yeast Anticancer Drug Screen. Data for the mgt1 strain (AID 153); conditions: S. cerevisiae mgt1 mutant growth inhibition, hits give high values
Method in brief: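 Compounds were applied to mgt1 mutant yeast, and growth was then compared against vehicle-treated control cultures to give percent inhibition.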

[5] = NCI Yeast Anticancer Drug Screen. Data for the rad50 strain (AID 155);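 note: 0% = growth of vehicle-only cultures of the same strain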; conditions: S. cerevisiae rad50 strain growth inhibition, hits give high values
Method in brief: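 Compounds were tested on a yeast strain with an engineered DNA damage repair alteration; the reported value is growth inhibition normalised to vehicle treatment.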

[6] = NCI Yeast Anticancer Drug Screen. Data for the mec2-1 strain (AID 157); conditions: S. cerevisiae mec2-1 strain, hits give high values
Method in brief: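 Compounds were applied to mec2-1 yeast cells. Their growth was then compared with that of vehicle-treated cultures to give growth inhibition.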

[7] = NCI Yeast Anticancer Drug Screen. Data for the rad14 strain (AID 159);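 note: 0% = growth of vehicle-treated control cultures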; conditions: S. cerevisiae rad14 strain growth inhibition, hits give high values
Method in brief: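 Compound-treated yeast with a defined DNA-repair lesion; growth inhibition normalised to vehicle-treated cultures.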

[8] = NCI Yeast Anticancer Drug Screen. Data for the sgs1 mgt1 strain (AID 161);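 note: 0% = growth of cultures given vehicle only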; conditions: S. cerevisiae sgs1 mgt1 strain, hits give high values
Method in brief: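 This yeast growth screen uses a strain with defined DNA-repair lesions; compound-treated growth is compared with vehicle-treated growth.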

[9] = NCI Yeast Anticancer Drug Screen. Data for the CLN2oe strain (AID 163);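 note: 0% = growth of vehicle-only control cultures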; conditions: S. cerevisiae CLN2oe strain, hits give high values
Method in brief: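 Cells of an engineered yeast line with disturbed cell-cycle regulation are treated with compound. Inhibition of growth is then calculated relative to the vehicle-treated reference.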

[10] = NCI Yeast Anticancer Drug Screen. Data for the cln2 rad14 strain (AID 165);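 note: 0% = growth equal to vehicle treated cultures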; conditions: S. cerevisiae cln2 rad14 strain, hits give high values
Method in brief: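 Strain: cln2 rad14 yeast, altered in cell cycle control and DNA damage repair. Read-out: growth inhibition vs vehicle.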

[11] = NCI Yeast Anticancer Drug Screen. Data for the bub3 strain (AID 167); conditions: S. cerevisiae bub3 mutant strain, hits give high values
Method in brief: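 Growth of a checkpoint-deficient yeast mutant is measured after compound exposure. Values represent inhibition relative to vehicle.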

[12] = NCI Yeast Anticancer Drug Screen. Data for the wt2 strain (AID 169);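 note: 0% = growth of vehicle-treated yeast cultures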; conditions: S. cerevisiae wt2 strain growth inhibition, hits give high values
Method in brief: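 Growth of compound-treated yeast is measured and expressed as inhibition relative to vehicle-only controls.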

[13] = NCI Yeast Anticancer Drug Screen. Data for the mlh1 strain (AID 171);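 note: 0% = growth of vehicle-treated control cultures of the same strain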; conditions: S. cerevisiae mlh1 strain growth inhibition, hits give high values
Method in brief: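 Test agents were incubated with yeast bearing a defined DNA damage repair or cell cycle control alteration; values are growth inhibition normalised to vehicle-treated cultures.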

[14] = NCI Yeast Anticancer Drug Screen. Data for the sgs1 strain (AID 173);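 note: 0% = growth of vehicle-only control cultures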; conditions: S. cerevisiae sgs1 mutant, hits give high values
Method in brief: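 Strain with an altered DNA repair or cell cycle pathway exposed to compound. Growth then measured. Value = inhibition versus vehicle control.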

[15] = NCI Yeast Anticancer Drug Screen. Data for the mlh1 rad18 strain (AID 175); conditions: S. cerevisiae mlh1 rad18 strain growth inhibition, hits give high values
Method in brief: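 A repair-deficient yeast strain is exposed to test compound, and growth is scored relative to vehicle-treated controls.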

[16] = NCI Yeast Anticancer Drug Screen. Data for the rad18 strain (AID 177); conditions: S. cerevisiae rad18 mutant growth inhibition, hits give high values
Method in brief: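 DNA-repair-defective yeast; compound treatment; growth inhibition scored against vehicle.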

[17] = at 5.0 µM (retest, dose inferred, filed as 0.5)
[18] = at 50.0 µM (retest, dose inferred, filed as 5.0)

Measured: growth inhibition

CN(N=O)N1C(=O)SCC(c2ccccc2)(c2ccccc2)C1=O
active: [11]; [18] 70% | [15]; [18] 71% | [15]; at 50.0 µM 84.5% | [16]; at 100.0 µM 72%
inactive: [1]; at 1.2 µM -2% | [1]; at 3.7 µM 1% | [1]; at 11.0 µM 6% | [1]; at 33.0 µM 16% | [1]; at 100.0 µM 42% | [2]; at 1.2 µM -3% | [2]; at 3.7 µM -5% | [2]; at 11.0 µM -3% | [2]; at 33.0 µM -3% | [2]; at 100.0 µM 4% | [3]; at 1.2 µM -4% | [3]; at 3.7 µM 0% | [3]; at 11.0 µM 0% | [3]; at 33.0 µM 2% | [3]; at 100.0 µM 3% | [4]; at 1.2 µM -1% | [4]; at 3.7 µM 1% | [4]; at 11.0 µM 1% | [4]; at 33.0 µM -1% | [4]; at 100.0 µM 3% | [5]; at 1.2 µM 3% | [5]; at 3.7 µM 4% | [5]; [17] -26% | [5]; at 11.0 µM 13% | [5]; at 33.0 µM 11% | [5]; [18] 66% | [5]; at 50.0 µM 56% | [5]; at 100.0 µM 37% | [6]; at 1.2 µM 0% | [6]; at 3.7 µM 1% | [6]; [17] 10% | [6]; at 11.0 µM 1% | [6]; at 33.0 µM 5% | [6]; [18] 40% | [6]; at 50.0 µM 32.2% | [6]; at 100.0 µM 27% | [7]; at 1.2 µM 1% | [7]; at 3.7 µM -5% | [7]; at 11.0 µM -3% | [7]; at 33.0 µM -10% | [7]; at 100.0 µM -4% | [8]; [17] 9% | [8]; [18] 64% | [8]; at 50.0 µM 48.5% | [9]; at 1.2 µM -1% | [9]; at 3.7 µM 4% | [9]; at 11.0 µM 4% | [9]; at 33.0 µM 2% | [9]; at 100.0 µM 9% | [10]; [17] -26% | [10]; [18] 16% | [10]; at 50.0 µM 10.7% | [11]; at 1.2 µM -2% | [11]; at 3.7 µM 1% | [11]; [17] 3% | [11]; at 11.0 µM 12% | [11]; at 33.0 µM 15% | [11]; at 50.0 µM 66.2% | [11]; at 100.0 µM 26% | [12]; at 1.2 µM -1% | [12]; at 3.7 µM -1% | [12]; at 11.0 µM -1% | [12]; at 33.0 µM 1% | [12]; at 100.0 µM 11% | [13]; at 1.2 µM 3% | [13]; at 3.7 µM -1% | [13]; at 11.0 µM 1% | [13]; at 33.0 µM 2% | [13]; at 100.0 µM -8% | [14]; at 1.2 µM -1% | [14]; at 3.7 µM 0% | [14]; at 11.0 µM 5% | [14]; at 33.0 µM 13% | [14]; at 100.0 µM 35% | [15]; [17] -7% | [16]; at 1.2 µM -1% | [16]; at 3.7 µM -3% | [16]; at 11.0 µM 8% | [16]; at 33.0 µM 28%
